In PubChem BioAssay:
The source made the active and inactive calls. Rule as the data show it, unless noted: active = inhibition above about 36%; inactive = the rest.

Tests used:
[1] = test system: transactivating tegument protein VP16 (Human herpesvirus 1); assay: VP16 transactivation reporter inhibitors, counter-screen for SRC2 inhibitor project, cell-based, luminescence, single concentration (AID 652007); conditions: cell-based VP16 transactivation luciferase reporter, at 8.9 µM, active compounds read high
[2] = target: Nuclear receptor coactivator 2 (Homo sapiens) (UniProt Q15596); assay: SRC2 coactivator transcriptional activity inhibitors, confirmation, cell-based, luminescence, HEK293, triplicate (AID 652008;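 active = mean inhibition above 46.5%, the solvent-only control mean plus 3 SD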;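 also: 0% = DMSO-treated cells and 100% = Gossypol at 36 µM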); conditions: HEK293 GAL4-SRC2 luciferase reporter, at 8.9 µM, active compounds read high
Chain of Nuclear receptor coactivator 2 (Homo sapiens) (Q15596 whole entry, looked up, the tested form may be a part): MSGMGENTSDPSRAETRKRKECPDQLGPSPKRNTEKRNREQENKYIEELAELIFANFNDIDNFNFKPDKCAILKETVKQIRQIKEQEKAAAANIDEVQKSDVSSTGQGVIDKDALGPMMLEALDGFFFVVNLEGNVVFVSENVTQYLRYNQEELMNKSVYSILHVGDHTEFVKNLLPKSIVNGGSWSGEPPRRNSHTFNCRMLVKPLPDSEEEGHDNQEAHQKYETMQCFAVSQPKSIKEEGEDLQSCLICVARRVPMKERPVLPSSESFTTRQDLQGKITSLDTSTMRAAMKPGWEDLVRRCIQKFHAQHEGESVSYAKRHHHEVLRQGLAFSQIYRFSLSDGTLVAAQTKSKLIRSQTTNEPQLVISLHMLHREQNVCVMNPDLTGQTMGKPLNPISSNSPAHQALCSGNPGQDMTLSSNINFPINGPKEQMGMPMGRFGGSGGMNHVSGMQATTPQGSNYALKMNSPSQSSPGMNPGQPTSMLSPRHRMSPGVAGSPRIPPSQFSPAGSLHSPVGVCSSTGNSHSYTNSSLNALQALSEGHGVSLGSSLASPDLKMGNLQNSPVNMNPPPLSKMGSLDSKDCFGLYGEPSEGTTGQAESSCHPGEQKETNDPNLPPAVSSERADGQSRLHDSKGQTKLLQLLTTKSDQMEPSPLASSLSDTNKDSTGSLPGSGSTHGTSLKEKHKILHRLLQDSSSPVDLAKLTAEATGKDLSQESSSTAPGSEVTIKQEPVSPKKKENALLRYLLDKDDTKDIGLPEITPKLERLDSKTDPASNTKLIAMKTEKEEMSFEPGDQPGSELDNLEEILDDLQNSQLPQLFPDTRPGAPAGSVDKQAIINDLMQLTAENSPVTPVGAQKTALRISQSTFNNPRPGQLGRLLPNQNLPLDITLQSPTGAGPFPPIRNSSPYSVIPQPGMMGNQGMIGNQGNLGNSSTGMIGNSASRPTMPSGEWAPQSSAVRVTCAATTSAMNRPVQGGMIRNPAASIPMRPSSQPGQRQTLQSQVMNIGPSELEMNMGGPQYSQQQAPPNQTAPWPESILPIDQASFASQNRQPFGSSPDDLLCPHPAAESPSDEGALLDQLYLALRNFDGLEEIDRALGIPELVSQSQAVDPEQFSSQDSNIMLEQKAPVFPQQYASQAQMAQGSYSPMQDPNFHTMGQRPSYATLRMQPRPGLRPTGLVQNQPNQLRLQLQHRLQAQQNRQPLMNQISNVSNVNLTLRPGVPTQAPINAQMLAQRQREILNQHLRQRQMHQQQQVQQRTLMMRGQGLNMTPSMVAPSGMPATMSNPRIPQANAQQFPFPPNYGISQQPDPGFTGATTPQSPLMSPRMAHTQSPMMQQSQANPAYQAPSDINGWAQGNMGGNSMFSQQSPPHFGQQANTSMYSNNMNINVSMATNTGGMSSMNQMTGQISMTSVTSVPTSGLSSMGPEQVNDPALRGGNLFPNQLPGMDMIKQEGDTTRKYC

SMILES	inhibition [1]	inhibition [2]
CCN(CC)S(=O)(=O)c1cccc(-n2c(O)c(C=Nc3ccccc3C(=O)O)c3ccccc3c2=O)c1	-0.6% (inactive)	21.9% (inactive)
CCCOc1ccc(C(=O)C(CN2CCOCC2)c2ccccc2)cc1 (stereo not drawn)	14% (inactive)	53.9% (active)
Cc1c(CCC(=O)N2CCC[C@H]2C(=O)O)c(=O)oc2c(C)c3oc4c(c3cc12)CCCC4	39% (active)	37.5% (inactive)
O=S(=O)(c1cc(C(F)(F)F)ccc1Cl)N1CCN(c2ncnc3ccccc23)CC1	17.2% (inactive)	18.7% (inactive)
O=C(Nc1nccs1)c1cc([N+](=O)[O-])ccc1Cl	12.7% (inactive)	42.9% (inactive)
CCC1CCCCN1S(=O)(=O)c1ccc(NC(=O)c2nc(S(C)(=O)=O)ncc2Cl)cc1 (stereo not drawn)	96.7% (active)	72.7% (active)
O=C(CCCN1C(=O)/C(=C/c2ccccc2Cl)SC1=S)NNC(=O)c1ccc(Cl)cc1	73.7% (active)	82% (active)
COc1ccccc1/C=C1\SC(=S)N(CCC(=O)NCCCn2ccnc2)C1=O	-0.06% (inactive)	1.79% (inactive)
Cc1ccc(S(=O)(=O)CCSC(=N)N)cc1	2.05% (inactive)	6.17% (inactive)
O=C(c1ccc(S(=O)(=O)Cc2cc(F)ccc2F)c([N+](=O)[O-])c1)N1CCOCC1	5.57% (inactive)	13.5% (inactive)
CCOc1ccc(C(=O)CCC(=O)Nc2cccc(S(=O)(=O)N3CCCCC3)c2)cc1	4.55% (inactive)	44.2% (inactive)
Cc1ccc([C@@H]2C[C@H]3[C@@H](CN2S(=O)(=O)c2ccc(C)cc2)C(=O)C[C@@H](c2ccccc2F)N3S(=O)(=O)c2ccc(C)cc2)cc1	-8.37% (inactive)	-5.47% (inactive)
COc1ccc(NC(=O)Nc2nnc(Cc3ccc(OC)c(OC)c3)s2)cc1	4.37% (inactive)	-0.57% (inactive)
COc1cc(OC)nc(Nc2nc(C(N)Cc3ccc(F)cc3)cs2)n1 (stereo not drawn)	-4.22% (inactive)	-0.34% (inactive)
Cc1cc(C(=O)NNS(=O)(=O)c2cc(C(=O)O)ccc2Cl)c(C)n1-c1ccccc1	2.27% (inactive)	45.4% (inactive)
CC1CCCCC12NC(=O)N(CC(=O)Nc1ccc(OC(F)F)cc1)C2=O (stereo not drawn)	-18.4% (inactive)	-11.2% (inactive)
COC(=O)[C@]12C[C@H](CC(=O)N3CCCCC3)C(=O)N(Cc3ccco3)C1=C[C@H](C(C)C)O[C@@H]2C1CC1	-5.52% (inactive)	-14.3% (inactive)
Cc1cc(C)c(C)c(N=Nc2nc3ccccc3n2C)c1C	-75.3% (inactive)	49.7% (active)
CCS(=O)(=O)Nc1ccc(C2=NN(C(=O)c3ccco3)C(c3cccs3)C2)cc1 (stereo not drawn)	-5.61% (inactive)	-29.7% (inactive)
c1ccc(-c2csc3ncnc(NCc4ccccn4)c23)cc1	-7.12% (inactive)	4.33% (inactive)
Cc1cc(Nc2ccccc2)n(C(=O)c2ccc(N)cc2)n1	-71.3% (inactive)	0.44% (inactive)
O=C(NCCCN1CCN(c2ccccc2)CC1)C1CCCN(c2ncnc3c2nc2n3CCCCC2)C1 (stereo not drawn)	6.18% (inactive)	-21.6% (inactive)
Cc1ccc(C(=O)Nc2ncc([N+](=O)[O-])s2)cc1	-7.15% (inactive)	57.7% (active)
COc1ccc(CN2C[C@H](COCc3ccccc3)Oc3cccc(N4CCCC4)c3S2(=O)=O)cc1	-11% (inactive)	-6.23% (inactive)
